Source: PubChem BioAssay AID504832 (National Center for Advancing Translational Sciences (NCATS), 2011)
Among all 310,000 compounds or so, about 18,000 (5.8%) were called active. Where a call stands in place of a potency, no number is given. About 22% were inconclusive and are not listed. Calls follow the shape of the dose curve; as a rule, active = well fitted inhibition curve with a large enough effect; inconclusive = small, poorly fitted or top-dose-only effect, or another doubt; inactive = no such curve, though single readings can be large or run the other way. Many of the other results were omitted from the sample, so actives are more common in it than they were.

Test: Primary qHTS for delayed death inhibitors of the malarial parasite plastid, 48 hour incubation
Details: P. falciparum luciferase growth in erythrocytes; series mostly up to 28.7 µM
Method in brief: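 Here the parasites carry a stable luciferase gene and grow inside erythrocytes in Albumax-based RPMI medium with compound for one erythrocytic cycle. Activity is scored as loss of luminescent signal.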
Potency is read from the fitted curve at half-maximal effect.

SMILES | Potency
CC(=O)Nc1ccc(Nc2cc(C)nc(Nc3ccc(NC(C)=O)cc3)n2)cc1 | 1.65 µM (active)
CCSc1nc2sc3c(c2c(=O)n1-c1ccc(C)cc1)CCN(C)C3 | 2.62 µM (active)
CC(=O)c1ccc(NC(=O)C2CCCN2S(=O)(=O)c2cccs2)cc1 (stereo not drawn) | inactive
CS(=O)(=O)Nc1ccccc1C(=O)OCC(=O)NC1CC1 | inactive
CCn1cc(C(=O)NCCC(=O)NCCO)c(=O)c2cc3c(cc21)OCO3 | inactive
CC[C@H]1CN2CCc3cc(OC)c(OC)cc3[C@@H]2C[C@@H]1C[C@H]1NCCc2cc(OC)c(OC)cc21 | 0.0828 µM (active)
Cc1ccc(S(=O)(=O)N2CCN(C)CC2)cc1 | inactive
COc1ccccc1NC(=O)CSc1nnc(C)n1CC1CCCO1 (stereo not drawn) | inactive
Cc1cc(S(=O)(=O)NCC(C)C)ccc1OCC(=O)NC1CC1 | inactive
O=S1(=O)CCO[C@H]2Cc3ccccc3[C@H]2N1Cc1ccccc1 | inactive
CC1CCc2sc(C(=O)N/N=C/C3CCCCC3)cc2C1 (stereo not drawn) | inactive
CCN1C(=NCCc2cccnc2)N[C@@H](c2ccccc2)C(C(=O)OC)=C1C | inactive
COc1cc(C(=O)NNC(=O)c2ccc(S(=O)(=O)N3CCCCC3)cc2)cc(OC)c1OC | inactive
CCCCNC(=O)c1onc(CSc2cccc(OC)c2)c1C(=O)O | inactive
Cc1nn(CC(=O)N2CCCCC2)c(=O)c2nn(-c3ccccc3)c(C)c12 | inactive
CN(C)CCCCCN(C)Cc1cc2ccccc2o1 | 4.65 µM (active)
COC(=O)Cc1ccc(Oc2ncc(C(F)(F)F)cc2Cl)cc1 | inactive
O=C(c1ccccc1F)N(Cc1ccccc1)Cc1ccccc1 | inactive
Cc1nnc(SCC(=O)N/N=C/c2cn(-c3ccccc3)nc2-c2ccc(F)cc2)n1-c1ccccc1 | inactive
COc1cc(F)c(C2=CC(=O)CC(C)(C)C2)cc1F | inactive
CC(=O)Nc1ccc(NC(=O)CSC2=NS(=O)(=O)c3ccccc3N2)cc1 | inactive
COc1ccc(C(=O)Nc2ccc(C(=O)NCC3CCCO3)cc2)c(OC)c1OC (stereo not drawn) | inactive
CN(C)CCCN1C(=O)CSC1c1ccc([N+](=O)[O-])cc1 (stereo not drawn) | inactive
CN(C1CCS(=O)(=O)C1)S(=O)(=O)c1ccc2ccccc2c1 (stereo not drawn) | inactive
COc1cccc(NC(=O)[C@H](Cc2c[nH]c3ccccc23)NC(=O)[C@@H]2Cc3ccccc3CN2)c1 | 9.28 µM (active)
CC1(C)CC(=O)C=C(c2ccc(Cl)c(C(F)(F)F)c2)C1 | 5.86 µM (active)
C[n+]1ccc(C(=O)NCc2ccccc2)cc1 | inactive
Brc1ccc(CN2CC[C@H]3C=CCc4cccc(c43)C2)cc1 | 3.29 µM (active)
